Source: PubChem BioAssay (several laboratories)
Calb FLC: C. albicans growth modulation with fluconazole; C. albicans CaCi-2 (fluconazole-resistant clinical isolate) + fluconazole, Alamar Blue growth, 48 h; growth inhibition, % (test concentration not listed); 300,000 compounds, 0.57% hits; AID 1979;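 active means growth inhibition above about 58% in most replicates, limit read from the data, passing the limit was not always enough; inconclusive means exactly half the replicates above a set limit; inactive means most replicates below a set limit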;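 further: all wells also contain fluconazole at 8 µg/ml as a sub-toxic cotreatment; 0% = median of DMSO wells and 100% = median of geldanamycin control wells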
tim10-1 inh: growth inhibitors of tim10-1 mutant yeast. S. cerevisiae tim10-1 ts strain growth, BacTiter-Glo, 24 h. inhibition, % at 20 µM. 330,000 compounds, 2.2% hits. AID 463190;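 active means inhibition of at least 40%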;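 further: mutant grown at 25 °C; 0% = DMSO wells with yeast and 100% = wells holding no yeast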
tim23-1 inh: inhibits growth of tim23-1 mutant yeast. S. cerevisiae tim23-1 growth, BacTiter-Glo luminescence, 24 h. inhibition, % at 20 µM. AID 463212. 330,000 compounds, 1.3% hits;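 active means growth inhibition of the mutant yeast at or above 50%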;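 further: temperature-sensitive mutant grown at 25 °C; plate controls were DMSO-treated mutant yeast for no effect and medium wells lacking yeast for full effect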
SKKanGAS inh: blocks kanamycin growth of S. pyogenes SKKanGAS strain; BacTiter-Glo, 6 h; inhibition, % at 7.5 µM; AID 1662; 300,000 compounds, 1.3% hits;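 active means mean replicate score, as percent of positive control median, at least 50; inconclusive means mean below 50 but one replicate at or above 50; inactive means mean and every replicate below 50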;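 further: strain carries kanamycin resistance gene driven by streptokinase promoter and grows in 40 µg/ml kanamycin; loss of luminescence reflects streptokinase promoter inhibition or plain growth inhibition; 0% = median of DMSO wells and 100% = positive control at its reference dose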
PfHsp90 yeast 2: inhibits growth of yeast expressing Plasmodium falciparum Hsp90 | S. cerevisiae expressing PfHsp90, BacTiter-Glo ATP, 48 h; yeast lacking PDR1 and PDR3 efflux regulators | inhibition, % at 9.4 µM | 310,000 compounds, 0.32% hits;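 active means every replicate shows inhibition above about 80%, whatever the replicate mean, limit read from the data; inconclusive means mean inhibition reaches the set limit but some replicate falls short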;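 further: 0% = DMSO neutral controls and 100% = 20 µM radicicol positive controls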
TIM10 inh: TIM10 yeast growth inhibition. S. cerevisiae TIM10 strain growth, BacTiter-Glo luminescence, 24 h. inhibition, % at 10 µM. 330,000 compounds, 1.4% hits. AID 463195;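 active means inhibition of 40% or more at the single tested concentration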;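 further: wild-type TIM10 isogenic control strain grown at permissive 25 °C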
Numbers without * were called inactive; ? = inconclusive; · = no result given. In the library only some 4.7% were active in any assay of this set; here they are far more common.

SMILES | Calb FLC | tim10-1 inh | tim23-1 inh | SKKanGAS inh | PfHsp90 yeast 2 | TIM10 inh
Cc1cc(C(=O)NC2CCCCCCC2)ccc1[N+](=O)[O-] | 8 | 9 | 26 | -4 | -13 | 9
COc1ccc(S(=O)(=O)N2CCCCCC2)cc1NC(C)C(=O)Nc1ccc(NC(C)=O)cc1 (stereo unspecified) | · | · | · | · | -14 | ·
CCc1ccc(S(=O)(=O)/N=C2\C=C(NS(=O)(=O)c3ccccc3)C(=O)c3ccccc32)cc1 | 35 | 34 | 35 | 63* | 11 | 18
CCN1C(=O)[C@@H]2[C@@H](c3ccc(-c4ccc(F)cc4)c(OC)c3)N3CCC[C@@]3(C(=O)OC)[C@@H]2C1=O | · | -4 | 6 | · | -21 | -2
CS/C(=N\S(=O)(=O)c1cccs1)Nc1ccc(Br)cc1F | 101* | 15 | 32 | 8 | -26 | 16
Cc1nc2c(-c3ccccc3)c(C)[nH]n2c(=O)c1Cc1ccccc1 | 3 | 13 | 5 | 52* | 4 | -5
CCC(=O)Nc1ccc(NC(=O)C23CC4CC(CC(C4)C2)C3)cn1 | -27 | 33 | 28 | 1 | 23 | 25
COc1ccc(CCNc2nc(-c3ccccn3)cs2)cc1OC | -12 | -6 | -6 | 75* | 25 | 16
COc1ccc(C(=O)N/C(=C\c2cn(S(=O)(=O)N(C)C)c3ccccc23)C(=O)N2CCOCC2)cc1 | 35 | -7 | -3 | 1 | -11 | 6
COc1ccc(-c2csc(Nc3ccc(C)cn3)n2)cc1OC | 13 | 6 | 24 | -4 | -8 | 11
O=C(COc1ccc(Cl)cc1)Nc1nnc(-c2ccc3c(c2)CCCC3)o1 | 7 | -12 | 4 | 97* | -38 | -8
Cc1cccc2c(=O)cc(C)n(Cc3ccccc3)c12 | -14 | 10 | 5 | -8 | 18 | -7
CCc1ccc(/C(C)=N\Nc2ccc([N+](=O)[O-])cc2)cc1 | 129* | 28 | 17 | -8 | · | 5
Cc1nnc(SCc2ccc(Cl)c(Cl)c2)s1 | -9 | 15 | 6 | -5 | -22 | 2
O=C(Nc1nccs1)c1sc2ccccc2c1Cl | -33 | 24 | 19 | 50* | -6 | 25
O=C(/C=C/c1ccccc1)NCCc1ccccc1 | -5 | -22 | 15 | 100* | -2 | -11
Nc1nc(CN2CCN(c3cccc(Cl)c3)CC2)nc(N2CCCc3ccccc32)n1 | -8 | 37 | 46 | 91* | 17 | 20
CCc1ccccc1NC(=S)N1CCCCCC1 | 117* | 16 | 5 | · | 4 | 6
CCOC(=O)c1sc(N/N=C/c2cc(Br)c(O)c(OC)c2)nc1C | 29 | 8 | 19 | 26 | -22 | -4
CCCCc1ccc(NC(=S)NCc2ccccc2OC)cc1 | -11 | 27 | 30 | 59* | 3 | 26
CCN1/C(=C/c2sc(-c3ccccc3C)c[n+]2C)Sc2ccccc21 | 106* | · | · | 6 | 6 | ·
Cc1ccc(C2(C)NC(=O)N(CC(=O)Nc3cc(S(=O)(=O)N4CCOCC4)ccc3OC(C)C)C2=O)cc1 (stereo unspecified) | · | · | · | · | -15 | ·
O=C(O)c1cccc(S(=O)(=O)N2CCN(C(c3ccccc3)c3ccccc3)CC2)c1 | 1 | 26 | 19 | · | -4 | 2
CCCCC(=O)Nc1ccc(C(=O)NNC(=S)NC(=O)c2ccco2)cc1 | 1 | 12 | 0 | ? | -13 | 12
N/C(Cc1ccc([N+](=O)[O-])cc1)=N\OC(=O)COc1ccccc1Cl | 0 | 34 | 27 | -1 | -8 | 23
SMILES | Calb FLC | tim10-1 inh | tim23-1 inh | SKKanGAS inh | PfHsp90 yeast 2 | TIM10 inh
COc1ccc(-n2nc(C(=O)c3cccs3)cc(-c3nc4ccccc4[nH]3)c2=N)cc1 | -25 | 24 | -1 | 58* | · | 12
Oc1ccc(N=Nc2ccc3c(c2)OCO3)c2ccccc12 | 2 | -9 | 16 | 88* | · | -17
CCCCc1nc(SCC(=O)N2CCCCC2)c2c(=O)n(C)c(=O)n(C)c2n1 | -1 | -2 | 26 | 3 | · | -27
CN1c2ccccc2C(C)(C)C12C=Nc1c(cc(N3CCOCC3)c3ccccc13)O2 (stereo unspecified) | 7 | 24 | 21 | 24 | -25 | 7
O=C(Nc1ccncc1)c1ccc(Br)cc1 | 93* | 14 | 22 | 1 | -7 | 4
O=C(O)CN1C(=O)/C(=C\c2cc([N+](=O)[O-])ccc2OCc2ccccc2Cl)SC1=S | 18 | 28 | 30 | 55* | -11 | 13
CC(=O)Cc1nsc(NC(=O)c2ccc(-c3cc(Cl)ccc3Cl)o2)n1 | 15 | 20 | 31 | 18 | -21 | 25
NC(=O)CSc1nnc(-c2ccccn2)n1Cc1ccco1 | -1 | 9 | 0 | -7 | 1 | 5
O=C(CSCc1cccc(F)c1)NCc1ccccc1 | 8 | 15 | 16 | 11 | 15 | 3
CCCCNC(=O)c1sc(=S)n2c1[nH]c(=O)c1ccccc12 | 48 | 39 | 27 | 54* | -1 | 20
CCN1CCc2c(sc(NC(=O)c3ccc(S(=O)(=O)N4CCCC4)cc3)c2C(=O)NC)C1 | -3 | -5 | 4 | 50* | 7 | 7
Cc1cc(O)c(C(C)C)cc1NC(=O)Nc1ccc([N+](=O)[O-])cc1 | · | · | · | · | 0 | ·
CC(=C/c1ccccc1)/C=N/n1c(C)n[nH]c1=S | -20 | 12 | 36 | 23 | -2 | -8
Nc1ccc(-c2nc3ccc(N)cc3o2)cc1 | -6 | 6 | 15 | 5 | -11 | 20
C[C@@H]1CC=C[C@H]2[C@H]1C(=O)N(Cc1ccccc1)[C@H]2c1ccc(Br)cc1F | -11 | 34 | 14 | 52* | -15 | 11
Cc1cccc(C)c1OC(=O)C(c1ccccc1)c1ccccc1 | -13 | 13 | 16 | 71* | -4 | 26
CCOC(=O)[C@H]1[C@H]2COc3ccc(OC)cc3[C@@H]2N2C(=O)CN(C)C(=O)[C@@]12C | · | -1 | 1 | · | -21 | 0
COc1ccc(NS(=O)(=O)c2ccc3ccccc3c2)c2ncccc12 | ? | 25 | 5 | 94* | -93 | 12
CSCCC(NS(=O)(=O)c1ccccc1)C(=O)OCc1cc(=O)oc2cc(O)ccc12 (stereo unspecified) | 7 | -3 | 0 | 39 | · | 11
Oc1ccc(Br)cc1/C=N/Nc1ncc(-c2ccccc2)cn1 | -15 | 18 | 6 | 83* | -12 | 18
O=C(c1ccc(Cl)cc1)N1CCN(C(=O)c2ccco2)CC1 | -5 | -2 | 11 | 0 | 15 | -4
Cc1cc(Br)ccc1NC(=O)C1C2CCC(O2)C1C(=O)O (stereo unspecified) | -2 | -4 | 5 | 1 | 4 | 3
